The text below walks through data of PubChem BioAssay (NCATS).

Records with an inconclusive call do not appear. Activity calls are given as the source filed them. Unless noted, the call rests on the fitted dose curve; in most records, active means well fitted inhibition curve with a large enough effect; inconclusive means small, poorly fitted or top-dose-only effect; inactive means flat fitted curve, though single readings scatter.

The nature of experiment [1]: qHTS drug screen for cell cycle checkpoint inhibitors in PARPi-resistant BRCA-mutant ovarian cancer cell lines. (AID 1963452; calls by dose curve). The conditions noted are these: PEO1/OlaR viability, CellTiter-Glo luminescence, 96 h, stronger effect = lower value. In a few lines:
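PEO1, PEO4 and PEO1/OlaR ovarian cancer cells, 600 per well, exposed 96 h at 37C to a dilution series. Viability read by CellTiter-Glo luminescence, normalized to DMSO and empty wells; activity summarized as Z-AUC.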
A general note: qHTS replaces the single test concentration by a dilution series.

A short description of experiment [2]: qHTS profiling for inhibitors of Plasmodium falciparum proliferation (AID 504749). Further: nearly all actives have a fitted effect of over 60% in size. Further: potency means the concentration at half of the fitted maximal effect.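 On activity, negative = inhibition: 0% = DMSO vehicle and full inhibition = artemisinin control.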 To be noted: P. falciparum in erythrocytes, SYBR Green DNA, 72 h. An outline of the steps: (§1)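 Infected RBCs, 0.3% parasitemia/2.5% Hct final; cpd 72 h, 37 C, 5% CO2; lysis buffer with saponin/triton/SYBR Green I, o/n RT dark; FI 485/535; norm. to artemisinin (0.29 uM) and DMSO.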

For experiment [3], the system named is AA1029. The experiment is described as above. To be noted: P. falciparum in erythrocytes, SYBR Green DNA, 72 h; series mostly up to 28.7 µM. An outline of the steps:
as §1

Experiment [4] has as its system ATS189. The description is as above. To be noted: P. falciparum in erythrocytes, SYBR Green DNA, 72 h; series mostly up to 28.7 µM. An outline of the steps:
as §1

Experiment [5] relates to ATS95. The experiment is described as above. The conditions noted are these: P. falciparum in erythrocytes, SYBR Green DNA, 72 h; series mostly up to 28.7 µM. An outline of the steps:
as §1

Experiment [6] relates to C2A. The description is as above. The conditions noted are these: P. falciparum in erythrocytes, SYBR Green DNA, 72 h; series mostly up to 28.7 µM. In a few lines:
as §1

The subject of experiment [7] is CP185. The experiment is described as above. To be noted: P. falciparum in erythrocytes, SYBR Green DNA, 72 h; series mostly up to 28.7 µM. An outline of the steps:
as §1

Experiment [8] has as its system CP191. Described as above. To be noted: P. falciparum in erythrocytes, SYBR Green DNA, 72 h; series mostly up to 28.7 µM. An outline of the steps:
as §1

The test system of experiment [9] is CP192. The description is as above. To be noted: P. falciparum in erythrocytes, SYBR Green DNA, 72 h; series mostly up to 28.7 µM. In a few lines:
as §1

The subject of experiment [10] is CP194. The experiment is described as above. To be noted: P. falciparum in erythrocytes, SYBR Green DNA, 72 h; series mostly up to 28.7 µM. An outline of the steps: as §1
The subject of experiment [11] is CP201. Described as above. To be noted: P. falciparum in erythrocytes, SYBR Green DNA, 72 h; series mostly up to 28.7 µM. In a few lines:
as §1

The nature of experiment [12]: qHTS for identification of novel therapeutic agents for treatment of microphthalmiaassociated transcription factor (MiT) renal cell carcinoma (RCC) (AID 1963991; calls by dose curve; further: potency means the concentration at half of the fitted maximal effect). To be noted: CellTiter-Glo, 48 h; for z-score: stronger effect = lower value; for Potency: active = Z-AUC below -0.8 in all three lines. An outline of the steps:
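Viability of three TFE3-fusion renal carcinoma lines measured by CellTiter-Glo after 48 h treatment with each of 1912 compounds at 11 concentrations. Responses scaled between DMSO (100%) and empty wells (0%) before curve fitting.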

The subject of experiment [13] is 3D7. Briefly: qHTS profiling for inhibitors of Plasmodium falciparum proliferation (AID 504749). Further: nearly all actives have a fitted effect of over 60% in size. Further: potency means the concentration at half of the fitted maximal effect.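 On activity, negative = inhibition: 0% = DMSO vehicle and full inhibition = artemisinin control.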 The conditions noted are these: P. falciparum in erythrocytes, SYBR Green DNA, 72 h; series mostly up to 28.7 µM. An outline of the steps: as §1
Experiment [14] has as its system 7G8. The description is as above. The conditions noted are these: P. falciparum in erythrocytes, SYBR Green DNA, 72 h; series mostly up to 28.7 µM. An outline of the steps: as §1
The test system of experiment [15] is AS120. Described as above. To be noted: P. falciparum in erythrocytes, SYBR Green DNA, 72 h; series mostly up to 28.7 µM. An outline of the steps:
as §1

Experiment [16] deals with CP203. Described as above. To be noted: P. falciparum in erythrocytes, SYBR Green DNA, 72 h; series mostly up to 28.7 µM. An outline of the steps:
as §1

Setting [17] is: measured here: PEO1 parental Z-AUC.
[18] abbreviates: at 12.8 µM (top of the series), parasite line B.
Where [19] appears, read: TFE3-RCC UOK109 viability, measured here: UOK109 Z-AUC.
Setting [20] is: TFE3-RCC viability, measured here: UOK124 Z-AUC.
Setting [21] is: TFE3-RCC viability, measured here: UOK145 Z-AUC.
[22] abbreviates: at 12.8 µM (top of the series), parasite line A.
Setting [23] is: at 28.7 µM (top of the series), parasite line A.
Where [24] appears, read: at 28.7 µM (top of the series), parasite line B.

In the case of `NNCCc1ccccc1`, the Z-AUC in experiment [1] was 0.52 (inactive); in experiment [1] (setting [17]), 0.364; in experiment [1] (measured here: PEO4 Z-AUC) it was 0.249. In addition, the activity, negative = inhibition in [2] (setting [18]) is -6.84% (inactive). For the same molecule, the Potency entry in [3], in experiment [4], in experiment [5], in experiment [6], in [7] and in [8] was “inactive” each time. Further, the Potency result in experiment [9] and in [10] was “inactive” throughout. The result in experiment [11] was inactive.

For `CCOc1cc(C=C2C(=O)N(c3ccccc3)N=C2C)cc(Cl)c1OCC(=O)OC`, the results for the z-score in experiment [12] (setting [19]), in experiment [12] (setting [20]) and in experiment [12] (setting [21]) were 0.66, 0.208 and 0.267, respectively.

Turning to `Cc1oncc1C(=O)Nc1ccc(C(F)(F)F)cc1`, the Z-AUC in [1] was 0.594 (inactive); in [1] (setting [17]), 0.454; in [1] (measured here: PEO4 Z-AUC), 0.504. Moreover, the activity, negative = inhibition is -4.31% (inactive) in experiment [2] (setting [22]) and 9.52% (inactive) in [2] (setting [18]). Moreover, the Potency entry in [13], in experiment [3], in experiment [15], in [4], in experiment [5] and in experiment [6] was “inactive” in each case. Further, the Potency result in [7], in experiment [9] and in [10] was “inactive” throughout. The Potency in experiment [14] is 3.55 µM (active). Besides, the result in experiment [11] was inactive.

Turning to `CCOC(=O)C1=C[C@@]2(CC)CCCN3CCc4c(n1c1ccccc41)[C@H]32`, the Potency in experiment [9] and in experiment [10] was 13.5 µM (active) each time.

As to `CCCc1nn(C)c2c(=O)[nH]c(-c3cc(S(=O)(=O)N4CCN(C)CC4)ccc3OCC)nc12`, the Z-AUC was 1.57 (inactive) in experiment [1], 1.2 in experiment [1] (setting [17]) and 0.991 in [1] (measured here: PEO4 Z-AUC). The activity, negative = inhibition in experiment [2] (setting [23]) was 8.82% (inactive); in experiment [2] (setting [24]) it was 0.131% (inactive). The Potency result in [13], in experiment [3], in experiment [15], in [4], in [5] and in experiment [6] was “inactive” each time. The Potency entry in [7], in experiment [8], in experiment [9], in experiment [10] and in [16] was “inactive” throughout. In addition, in experiment [14], the Potency was 11.2 µM (active). Besides, the molecule was classed as inactive in [11].

As to `CC(C)NCC(O)COc1ccc(COCCOC(C)C)cc1` (stereo unspecified), the activity, negative = inhibition in experiment [2] (setting [23]) is 1.04% (inactive); in [2] (setting [24]), 5.04% (inactive). Moreover, the Potency result in experiment [13], in experiment [14], in experiment [3], in experiment [15], in experiment [4] and in [5] was “inactive” throughout. The Potency entry in experiment [6], in experiment [7], in experiment [8], in [9] and in experiment [10] was “inactive” each time. The molecule was called inactive in experiment [11].

For the molecule `Cc1c(CN2CCN(C(=O)C(C)C)CC2)sc2c(N3CCOCC3)nc(-c3cnc(N)nc3)nc12`, in experiment [12] (TFE3-RCC UOK109 viability), the Potency is 0.118 µM (active). Besides, the figures for the z-score in experiment [12] (setting [19]), in [12] (setting [20]) and in experiment [12] (setting [21]) were -1.83, -1.54 and -2.67, respectively.

Regarding `NC(N)=NC(=O)c1nc(Cl)c(N)nc1N`, the Z-AUC was -0.792 (inactive) in [1], -0.971 in experiment [1] (setting [17]) and -0.392 in experiment [1] (measured here: PEO4 Z-AUC). The Potency in experiment [14] was 2 µM (active); in [8], 8.91 µM (active). For the same molecule, the Potency result in experiment [7], in experiment [9] and in experiment [10] was “inactive” each time. Moreover, the result in experiment [11] was inactive.

As to `N=c1nc(N2CCCCC2)cc(N)n1O`, the results for the activity, negative = inhibition in experiment [2] (setting [23]) and in experiment [2] (setting [24]) were 6.18% (inactive) and 18.3% (inactive), respectively. Besides, the Potency entry in [13], in [14], in experiment [3], in experiment [15], in experiment [4] and in [5] was “inactive” throughout. Further, the Potency entry in experiment [6], in [7], in experiment [8], in [9] and in experiment [10] was “inactive” in each case. The call in experiment [11] was inactive.

As for `COc1ccc(-c2ccc3c(N4CCOC[C@H]4C)nc(N4CCOC[C@H]4C)nc3n2)cc1CO`, the Potency in experiment [12] (TFE3-RCC UOK109 viability) was 0.0935 µM (active). The results for the z-score in experiment [12] (setting [19]), in [12] (setting [20]) and in [12] (setting [21]) were -1.8, -2.87 and -2.13, respectively.

Turning to `NS(=O)(=O)c1cc2c(cc1Cl)NC=NS2(=O)=O`, the Z-AUC was 0.885 (inactive) in experiment [1], 1.02 in [1] (setting [17]) and 0.779 in [1] (measured here: PEO4 Z-AUC). The activity, negative = inhibition is 7.83% (inactive) in experiment [2] (setting [23]) and 11% (inactive) in experiment [2] (setting [24]). Further, the Potency result in experiment [13], in experiment [14], in experiment [3], in [15], in experiment [4] and in [5] was “inactive” each time. Moreover, the Potency entry in experiment [6], in [7], in experiment [8], in experiment [9] and in experiment [10] was “inactive” each time. Moreover, the molecule was classed as inactive in experiment [11].

As to `N#Cc1ccc(C(c2ccc(C#N)cc2)n2cncn2)cc1`, the figures for the Z-AUC in experiment [1], in experiment [1] (setting [17]) and in [1] (measured here: PEO4 Z-AUC) were 1.61 (inactive), 1.56 and 1.79, respectively. Besides, the activity, negative = inhibition in [2] (setting [22]) was 0.0131% (inactive); in [2] (setting [18]) it was 3.12% (inactive). Further, the Potency entry in experiment [13], in experiment [14], in experiment [3], in experiment [15], in [4] and in experiment [5] was “inactive” throughout. Besides, the Potency entry in [6], in [7], in [8], in [9] and in experiment [10] was “inactive” in each case. Further, the call in experiment [11] was inactive.
